Each molecule was assayed on T1, DRAK1. Settings: concentration: 1 μM, replicates: in singlicate; n = 1.
T1 construct: gene STK17A
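Further: KINOMEscan kinase panel screen.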

| Compound | %Inh [%] |
| --- | --- |
| Cc1cccc(-c2nc(Nc3cccc(C(N)=O)c3)c3ccccc3n2)n1 [GW876019] | 8 |
| CC(C)(C)c1ccc(C(=O)Nc2cn3cc(-c4cccnc4)ccc3n2)cc1 | 10 |
| Clc1cc(Cl)cc(Nc2ccnc(Nc3cc(Cl)cc(Cl)c3)n2)c1 [GSK175726] | 0 |
| COc1ccc(CNC(=O)NC2CCN(c3ccnc(Nc4cc(OC)c(OC)c(OC)c4)n3)C2)cc1 (stereo not drawn) [GSK1379748] | 10 |
| Fc1cccc(COc2nnc(-c3ccc4c(c3)CCO4)o2)c1 | 6 |
| CN1C(=O)C(Nc2ccc(Cl)c(C(=O)O)c2)=C(c2ccc(Cl)cc2)C1=O [SB-404290] | 0 |
| Cn1cncc1-c1ccc2ncnc(Nc3ccc(OCc4ccccc4)cc3)c2c1 [GW320571] | 6 |
| Nc1ncnc2[nH]c(-c3ccccc3)nc12 [AH5015] | 5 |
| Cc1nnc(-c2ccc3occ(-c4ccc(S(C)=O)cc4)c3c2)[nH]1 (stereo not drawn) | 26 |
| Fc1cc(Cl)ccc1Nc1ccnc2cc(I)ccc12 [GW551191] | 0 |
| CC(C)(C)c1ccc(C(=O)Nc2cn3cc(Cl)ccc3n2)cc1 | 5 |
| C[C@@H]1CCCCN1c1cc(-c2ccc3c(N)n[nH]c3c2)nc(N)n1 [GSK2258759] | 96 |
| Cc1cccc(-c2nc(Nc3ccc4[nH]ncc4c3)c3ccccc3n2)n1 [GW857175] | 13 |
| Cc1cccc(-c2cc(Nc3ccncc3)c3ccccc3n2)n1 [GSK223675] | 0 |
| COc1cc2nccc(Nc3ccc(NC(=O)c4ccc(C)cc4)c(O)c3)c2cc1OC.Cl [GW440132] | 0 |

Reference: article PMC5540273 (PLoS ONE, 2017)
